Data on 26 molecules can be found in PubChem BioAssay (NCATS).

For some of these results: Entries with a potency or affinity are not part of this list. Calls of active or inactive are those of the source. How the calls were made is not given here.

Experiment in one experiment: not given
As to conditions: Ebola virus entry assay, reporter ratio channel; AC50: Channel type: primary unless noted; outcome: Channel type: primary unless noted.
Turning to `CN1CC[C@H](c2c(O)cc(O)c3c(=O)cc(-c4ccccc4Cl)oc23)[C@H](O)C1`, the result was inactive.

In the case of `CCC1(C2=NCCN2)Cc2ccccc2O1` (centres undefined), the outcome was inactive.

Usually AC50 stands for the concentration giving half of the maximal activity seen. Turning to `CC1(CN2CCC(n3c(=O)[nH]c4ccccc43)CC2)OCc2ccccc2-n2cccc21` (centres undefined), the AC50 is 15.8 µM (active).

`COc1cc([C@@H]2c3cc4c(cc3[C@H](O)[C@H]3COC(=O)[C@H]23)OCO4)cc(OC)c1OC`: the AC50 was 5.01 µM (active).

For `Cc1cc2c(C(C)C)c(O)c(O)c(C=O)c2c(O)c1-c1c(C)cc2c(C(C)C)c(O)c(O)c(C=O)c2c1O`, the AC50 is 39.8 µM (active).

With `O=C1NCN(c2ccccc2)C12CCN(CC1COc3ccccc3O1)CC2` (centres undefined), the result was inactive.

As to `C=C(C)[C@H]1Cc2c(ccc3c2O[C@@H]2COc4cc(OC)c(OC)cc4[C@@H]2C3=O)O1`, the AC50 is 8.91 µM (active).

As for `CN1C(=S)CN=C(c2ccccc2)c2cc(Cl)ccc21`, the result was inactive.

On to `Cn1c(CCCC(=O)O)nc2cc(N(CCCl)CCCl)ccc21`, for which the result was inactive.

Experiment in the next experiment: not given
As to conditions: Ebola virus entry assay, blue channel (ratio component).
Regarding `O=c1oc2ccccc2c(O)c1C(CC(O)c1ccc(-c2ccc(Br)cc2)cc1)c1ccccc1` (centres undefined), the outcome was inactive.

Take `CN1CC[C@H](c2c(O)cc(O)c3c(=O)cc(-c4ccccc4Cl)oc23)[C@H](O)C1`: the result was inactive.

As to `CCC1(C2=NCCN2)Cc2ccccc2O1` (centres undefined), the outcome was inactive.

`O=C1NCN(c2ccccc2)C12CCN(CC1COc3ccccc3O1)CC2` (centres undefined): the result was inactive.

For the molecule `O=c1c(O)c(-c2ccc(O)c(O)c2)oc2cc(O)cc(O)c12`, the outcome was inactive.

For the molecule `CN1C(=S)CN=C(c2ccccc2)c2cc(Cl)ccc21`, the result was inactive.

As for `Cn1c(CCCC(=O)O)nc2cc(N(CCCl)CCCl)ccc21`, the outcome was inactive.

A short description of the next experiment: Immunotoxin (HA22) sensitization/mitigation study. Vehicle arm (PBS) (AID 1159510). Further: potency means the concentration at half of the fitted maximal effect. As to conditions: cancer cells viability with PBS vehicle (HA22 study); series mostly up to 46.1 µM.
With `Cc1ccc(-n2nc(C(C)(C)C)cc2NC(=O)Nc2ccc(OCCN3CCOCC3)c3ccccc23)cc1`, the Potency was 10.5 µM (active).

As for `O=C(O)C(=O)c1cn(Cc2ccccc2)c2ccc(-c3ccc(OC(F)(F)F)cc3)cc12`, the Potency was 23.5 µM (active).

Consider `CC(C)C[C@H](NC(=O)[C@H](CCc1ccccc1)NC(=O)CN1CCOCC1)C(=O)N[C@@H](Cc1ccccc1)C(=O)N[C@@H](CC(C)C)C(=O)[C@@]1(C)CO1`, for which the Potency is 0.0015 µM (active).

For the molecule `C=CC(=O)Nc1cc2c(Nc3ccc(F)c(Cl)c3)ncnc2cc1OCCCN1CCOCC1`, the Potency was 18.7 µM (active).

In the case of `C[C@@H]1[C@@H](CC(C[C@H]2O[C@@H]3O[C@]4(C)CC[C@@H]5[C@H](C)CC[C@@H]([C@H]2C)[C@@]35OO4)C[S+](=O)([O-])c2ccc(COC(=O)N(C)C)cc2)O[C@@H]2O[C@]3(C)CC[C@H]4[C@H](C)CC[C@@H]1[C@@]24OO3` (some centres undefined), the Potency is 0.0332 µM (active).

As to `CCCCC/C=C\C/C=C\C/C=C\C/C=C\CCCC(=O)NC1CC1`, the Potency entry was “inactive”.

Regarding `CC1=C(/C=C/C(C)=C/C=C/C(C)=C/C(=O)Nc2ccc(O)cc2)C(C)(C)CCC1`, the Potency is 1.87 µM (active).

In the case of `COc1ccc(C(=O)c2c(C)n(CCN3CCOCC3)c3ccccc23)cc1`, the Potency was 20.9 µM (active).

`COc1cc(Nc2c(C#N)cnc3cc(OCCCN4CCN(C)CC4)c(OC)cc23)c(Cl)cc1Cl`: the Potency is 13.2 µM (active).

As to `COc1cc2c(N3CCN(C(=O)Nc4ccc(OC(C)C)cc4)CC3)ncnc2cc1OCCCN1CCCCC1`, the Potency was 20.9 µM (active).

Take `COC[C@H]1OC(=O)c2coc3c2[C@@]1(C)C1=C(C3=O)C2CCC(=O)[C@@]2(C)C[C@H]1OC(C)=O` (some centres undefined): the Potency is 5.9 µM (active).

For the molecule `CN(C)CCN(C)CCc1ccc(Cl)c(Cl)c1`, the Potency is 18.7 µM (active).

Regarding `COc1cccc2c1C(=O)c1c(O)c3c(c(O)c1C2=O)C[C@@](O)(C(=O)CO)C[C@@H]3O[C@H]1C[C@H](N)[C@H](O)[C@H](C)O1`, the Potency was 0.0118 µM (active).

Take `CO[C@@H](C(=O)N1Cc2[nH]nc(NC(=O)c3ccc(N4CCN(C)CC4)cc3)c2C1)c1ccccc1`: the Potency was 0.332 µM (active).

In the case of `C[C@@H]1[C@@H](C(=O)C[C@H]2O[C@@H]3O[C@]4(C)CC[C@@H]5[C@H](C)CC[C@@H]([C@H]2C)[C@@]35OO4)O[C@@H]2O[C@]3(C)CC[C@H]4[C@H](C)CC[C@@H]1[C@@]24OO3`, the Potency is 0.0264 µM (active).

Turning to `CC1(CN2CCC(n3c(=O)[nH]c4ccccc43)CC2)OCc2ccccc2-n2cccc21` (centres undefined), the Potency is 26.4 µM (active).

For the molecule `COc1cc([C@@H]2c3cc4c(cc3[C@H](O)[C@H]3COC(=O)[C@H]23)OCO4)cc(OC)c1OC`, the Potency was 0.0037 µM (active).

`Cc1cc2c(C(C)C)c(O)c(O)c(C=O)c2c(O)c1-c1c(C)cc2c(C(C)C)c(O)c(O)c(C=O)c2c1O`: the Potency is 8.33 µM (active).
